Experimental data as given in PubChem BioAssay (NCATS).
Inconclusive results are not listed. The list shows a part of the results. Entries that show only a call come without a potency. The source made the active and inactive calls. Unless noted, the call rests on the fitted dose curve; in most records, active means well fitted curve in the direction sought with a large enough effect; inconclusive means small, poorly fitted or top-dose-only effect, or another doubt; inactive means no such curve, though single readings can be large; an effect the other way counts as inactive or inconclusive.

How the values were obtained:
[1] = target: Luciferin 4-monooxygenase (Photinus pyralis) (UniProt P08659); assay: Biochemical firefly luciferase enzyme assay for NPC (AID 624030);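 further: purified P. pyralis luciferase at 10 nM with luciferin and ATP substrate; nearly all actives have a fitted effect of over 70% in size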
Luciferin 4-monooxygenase (Photinus pyralis), sequence (P08659 whole entry, looked up): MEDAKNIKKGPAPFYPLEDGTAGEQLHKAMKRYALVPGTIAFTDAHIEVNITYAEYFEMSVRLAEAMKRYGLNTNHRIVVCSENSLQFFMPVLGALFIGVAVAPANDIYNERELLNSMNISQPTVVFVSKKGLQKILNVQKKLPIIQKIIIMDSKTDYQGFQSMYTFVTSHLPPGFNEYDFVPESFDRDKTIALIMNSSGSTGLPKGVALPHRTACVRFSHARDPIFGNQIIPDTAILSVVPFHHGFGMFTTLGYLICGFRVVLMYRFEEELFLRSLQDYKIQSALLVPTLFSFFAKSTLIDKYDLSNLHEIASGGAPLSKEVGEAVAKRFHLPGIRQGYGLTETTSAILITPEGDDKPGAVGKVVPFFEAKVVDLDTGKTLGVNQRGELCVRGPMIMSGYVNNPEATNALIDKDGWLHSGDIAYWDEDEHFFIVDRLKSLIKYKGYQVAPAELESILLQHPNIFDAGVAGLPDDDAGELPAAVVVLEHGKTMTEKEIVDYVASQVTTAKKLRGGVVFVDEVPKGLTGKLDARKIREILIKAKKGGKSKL
Summary of the method: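 Direct inhibition of firefly luciferase enzyme (10 nM final, 50 mM Tris Acetate) assessed by luminescence within 5 minutes. Percent activity scaled between DMSO and PTC124 positive control, with concentration-effect curves classified by fit quality and response.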

[2] = S16 Schwann cell PMP22 intronic element firefly luciferase assay (AID 624032); further: nearly all actives have a fitted effect of over 30% in size
Summary of the method: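 Luciferase reporter of PMP22 intronic-element expression in stably transfected S16 rat Schwann cells, read by ONE-Glo luminescence after 24 h compound exposure at 37 C. Activity scaled between DMSO (0%) and positive-control PTC124; concentration-effect curves quality-classified.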

[3] = test system: 3D7; assay: qHTS profiling for inhibitors of Plasmodium falciparum proliferation (AID 504749); further: nearly all actives have a fitted effect of over 60% in size; further: potency means the concentration at half of the fitted maximal effect; conditions: P. falciparum in erythrocytes, SYBR Green DNA, 72 h; series mostly up to 28.7 µM
Summary of the method: (§1)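 In a 72 h erythrocytic culture (37 C, humidified, 5% CO2) at 2.5% hematocrit and 0.3% starting parasitemia, compounds were tested; SYBR Green I in detergent lysis buffer stained parasite DNA overnight.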

[4] = test system: ATS189; assay: as above; conditions: P. falciparum in erythrocytes, SYBR Green DNA, 72 h; series mostly up to 28.7 µM
Summary of the method: as §1

[5] = test system: ATS95; assay: as above; conditions: P. falciparum in erythrocytes, SYBR Green DNA, 72 h; series mostly up to 28.7 µM
Summary of the method: as §1

[6] = test system: CP260; assay: as above; conditions: P. falciparum in erythrocytes, SYBR Green DNA, 72 h; series mostly up to 28.7 µM
Summary of the method: as §1

[7] = test system: CP286; assay: as above; conditions: P. falciparum in erythrocytes, SYBR Green DNA, 72 h; series mostly up to 28.7 µM
Summary of the method: as §1

[8] = test system: CP335; assay: as above; conditions: P. falciparum in erythrocytes, SYBR Green DNA, 72 h; series mostly up to 28.7 µM
Summary of the method: as §1

[9] = test system: Dd2; assay: as above; conditions: P. falciparum in erythrocytes, SYBR Green DNA, 72 h; series mostly up to 28.7 µM
Summary of the method: as §1

[10] = test system: GB4; assay: as above; conditions: P. falciparum in erythrocytes, SYBR Green DNA, 72 h; series mostly up to 28.7 µM
Summary of the method: as §1

[11] = test system: P93_24; assay: as above; conditions: P. falciparum in erythrocytes, SYBR Green DNA, 72 h; series mostly up to 28.7 µM
Summary of the method: as §1

[12] = test system: PC15; assay: as above; conditions: P. falciparum in erythrocytes, SYBR Green DNA, 72 h; series mostly up to 28.7 µM
Summary of the method: as §1

[13] = test system: TAB165; assay: as above; conditions: P. falciparum in erythrocytes, SYBR Green DNA, 72 h; series mostly up to 28.7 µM
Summary of the method: as §1

[14] = S16 Schwann cell PMP22 intronic element beta-lactamase assay (AID 624044; calls by dose curve; further: nearly all actives have a fitted effect of over 15% in size)
Summary of the method: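 Beta-lactamase reporter under a PMP22 intronic regulatory element in stable S16 rat Schwann cells; 24 h compound exposure. 460 nm blue signal normalized between DMSO (0%) and potassium clavulanate, with 535 nm FRET tracking viability; curves classed by r2 and response.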

[15] = test system: DIV30; assay: qHTS profiling for inhibitors of Plasmodium falciparum proliferation (AID 504749); further: nearly all actives have a fitted effect of over 60% in size; further: potency means the concentration at half of the fitted maximal effect; conditions: P. falciparum in erythrocytes, SYBR Green DNA, 72 h; series mostly up to 28.7 µM
Summary of the method: as §1

[16] = target: ATP-dependent 6-phosphofructokinase (Trypanosoma brucei brucei) (UniProt O15648); assay: qHTS Assay to Find Inhibitors of T. brucei phosphofructokinase: hit validation (AID 492961);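 further: luminescence reports ADP formed as PFK phosphorylates fructose-6-phosphate with ATP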
ATP-dependent 6-phosphofructokinase (Trypanosoma brucei brucei), sequence (O15648 whole entry, looked up): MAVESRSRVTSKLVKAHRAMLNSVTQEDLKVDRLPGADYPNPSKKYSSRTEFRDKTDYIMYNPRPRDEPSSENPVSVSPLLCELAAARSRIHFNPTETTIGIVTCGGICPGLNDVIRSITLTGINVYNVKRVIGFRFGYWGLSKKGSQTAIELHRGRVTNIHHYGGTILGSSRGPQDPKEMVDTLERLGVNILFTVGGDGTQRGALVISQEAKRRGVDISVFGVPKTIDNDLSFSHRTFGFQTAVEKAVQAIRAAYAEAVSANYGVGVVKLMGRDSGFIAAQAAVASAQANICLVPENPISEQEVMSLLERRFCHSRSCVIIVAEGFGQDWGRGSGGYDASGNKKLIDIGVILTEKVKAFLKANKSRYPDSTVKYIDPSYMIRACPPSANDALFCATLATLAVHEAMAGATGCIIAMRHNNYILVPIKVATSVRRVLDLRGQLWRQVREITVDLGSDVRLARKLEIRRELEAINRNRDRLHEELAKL
Summary of the method: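 ADP-Glo luminescence read-out of ADP formed by 1.25 nM PFK from 0.1 mM ATP and 0.5 mM F6P (TEA pH 8.0, 45 min, RT). Compounds titrated; activity normalized to no-enzyme and full-enzyme controls.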

[17] = target: Fructose-bisphosphate aldolase (Giardia intestinalis (strain ATCC 50803 / WB clone C6)) (UniProt A8B2U2); assay: qHTS Assay for Inhibitors of Fructose-1,6-bisphosphate Aldolase from Giardia Lamblia: Primary screen confirmation (AID 2787);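 further: aldolase product measured through coupled diaphorase step turning resazurin into fluorescent resorufin; nearly all actives have a fitted effect of over 45% in size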
Fructose-bisphosphate aldolase (Giardia intestinalis (strain ATCC 50803 / WB clone C6)), sequence (A8B2U2 whole entry, looked up): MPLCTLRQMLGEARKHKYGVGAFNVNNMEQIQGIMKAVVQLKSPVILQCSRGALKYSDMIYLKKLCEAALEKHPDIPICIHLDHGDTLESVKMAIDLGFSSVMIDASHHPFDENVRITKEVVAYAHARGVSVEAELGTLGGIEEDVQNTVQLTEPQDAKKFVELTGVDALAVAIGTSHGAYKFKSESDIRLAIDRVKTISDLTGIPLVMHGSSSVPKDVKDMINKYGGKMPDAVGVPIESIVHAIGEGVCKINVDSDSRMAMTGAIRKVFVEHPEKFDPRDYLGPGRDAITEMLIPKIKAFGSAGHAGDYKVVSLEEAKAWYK
Summary of the method: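 FBPA (40 nM in enzyme reagent, with 30 uM ZnCl2) was preincubated 10 min at RT with compound up to 57.5 uM final. Substrate plus coupled detection system was then added, and fluorescence (525/598 nm) was read after 20 min at RT.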

[18] = target: Cytochrome P450 3A4 (Homo sapiens) (UniProt P08684); assay: qHTS Assay for Inhibitors and Substrates of Cytochrome P450 3A4 (AID 884); further: nearly all actives have a fitted effect of over 50% in size; further: potency means the concentration at half of the fitted maximal effect
Cytochrome P450 3A4 (Homo sapiens), sequence (P08684 whole entry, looked up): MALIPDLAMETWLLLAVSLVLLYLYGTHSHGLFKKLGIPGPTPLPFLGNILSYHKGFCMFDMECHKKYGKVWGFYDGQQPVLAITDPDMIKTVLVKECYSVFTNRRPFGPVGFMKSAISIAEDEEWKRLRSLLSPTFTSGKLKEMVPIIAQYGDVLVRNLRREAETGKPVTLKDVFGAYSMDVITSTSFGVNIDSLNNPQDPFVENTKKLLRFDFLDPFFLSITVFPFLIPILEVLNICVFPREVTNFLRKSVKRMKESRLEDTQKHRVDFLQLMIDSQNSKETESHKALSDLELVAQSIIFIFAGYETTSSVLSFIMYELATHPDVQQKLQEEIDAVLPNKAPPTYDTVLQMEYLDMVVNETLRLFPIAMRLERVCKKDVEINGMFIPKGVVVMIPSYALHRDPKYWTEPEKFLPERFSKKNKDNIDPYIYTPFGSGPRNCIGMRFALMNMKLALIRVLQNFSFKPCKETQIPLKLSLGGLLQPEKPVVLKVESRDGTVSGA
Summary of the method: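 Luminescent readout of luciferin produced by CYP3A4 (20 nM) dealkylation of Luciferin-PPXE, 25 uM (its KM). NADPH-driven reaction ran 60 min at RT after 10 min compound preincubation; data scaled to 57 uM ketoconazole as 100% inhibition.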

[19] = target: Cytochrome P450 3A4 (Homo sapiens) (UniProt P08684); assay: qHTS Assay for Activators of Cytochrome P450 3A4 (AID 885); further: nearly all actives have a fitted effect of over 65% in size
Summary of the method: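 CYP3A4 activity: Luciferin-PPXE O-dealkylation, 25uM substrate, 200mM KPO4, RT throughout. Read-out is luciferase luminescence; higher values reflect activation.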

[20] = Confirmation and Secondary Assay for Modulators of Hemoglobin Beta Chain Splicing at IVS2 654 locus (AID 910);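 further: HeLa cells stably carrying EGFP split by mutant beta-globin IVS2-654 intron; per-well total GFP intensity by laser scanning cytometry after 2-day treatment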
Summary of the method: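 Readout: per-well total peak green fluorescence (488 nm ex, 500–520 nm em) from objects 5–250 µm, reflecting correct splicing of an EGFP-654 reporter. Compounds were applied for 2 days at 37 °C to overnight-plated HeLa EGFP-654 cells; controls were DMSO and 500 nM IVS2-654 PNA.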

Q: What does the source list for `Cc1cn([C@H]2C[C@H](N=[N+]=[N-])[C@H](CO)O2)c(=O)[nH]c1=O`?
A: outcome [1]: inactive; Potency [2]: inactive; Potency [3]: inactive; Potency [4]: inactive; Potency [5]: inactive; Potency [6]: inactive; Potency [7]: inactive; Potency [8]: inactive; Potency [9]: inactive; Potency [10]: inactive; Potency [11]: inactive; Potency [12]: inactive; Potency [13]: inactive

Q: For `O=C(O)[C@@H](S)[C@H](S)C(=O)O`, which outcome [1] is on record?
A: Its outcome is “inactive”.

Q: And the outcome [14]?
A: The outcome was “inactive”.

Q: And the Potency [3]?
A: The Potency was 8.91 µM (active).

Q: What about the Potency [5] of the same compound?
A: Its Potency is 6.31 µM (active).

Q: What about the Potency [6] of the same compound?
A: The Potency was 5.01 µM (active).

Q: And the Potency [7]?
A: The Potency was 7.08 µM (active).

Q: And the Potency [8]?
A: Its Potency is 6.75 µM (active).

Q: What about the Potency [15] of the same compound?
A: The Potency was 6.75 µM (active).

Q: And the Potency [10]?
A: The Potency was 13.5 µM (active).

Q: And the Potency [11]?
A: The Potency was 4.47 µM (active).

Q: What about the Potency [13] of the same compound?
A: Its Potency is 11.2 µM (active).

Q: What does the source list for `NS(=O)(=O)c1cc2c(cc1Cl)N[C@H](Cc1ccccc1)NS2(=O)=O`?
A: outcome [16]: inactive; outcome [1]: inactive; Potency [2]: inactive; outcome [14]: inactive; Potency [3]: inactive; Potency [4]: inactive; Potency [6]: inactive; Potency [7]: inactive; Potency [8]: inactive; Potency [15]: inactive; Potency [9]: inactive; Potency [10]: inactive; Potency [11]: inactive; Potency [12]: inactive; Potency [13]: inactive

Q: Which results are given for `CC(C)(C)NC[C@@H](O)c1ccc(O)c(CO)n1`?
A: outcome [16]: inactive; outcome [1]: inactive; outcome [14]: inactive; Potency [3]: inactive; Potency [4]: inactive; Potency [5]: inactive; Potency [6]: inactive; Potency [7]: inactive; Potency [8]: inactive; Potency [15]: inactive; Potency [9]: inactive; Potency [10]: inactive; Potency [11]: inactive; Potency [12]: inactive; Potency [13]: inactive

Q: For `Cc1cnc(NC(=O)c2ccccn2)s1`, which outcome [17] is on record?
A: Its outcome is “inactive”.

Q: With `CCN(CC(=O)NC(=O)NCc1ccccc1)Cc1nc2ccccc2c(=O)[nH]1` as the compound, how does the outcome [17] read?
A: The outcome was “inactive”.

Q: With `COc1ccc2cc1Oc1ccc(cc1)C[C@H]1c3cc(c(OC)cc3CCN1C)Oc1c(OC)c(OC)cc3c1[C@@H](C2)N(C)CC3` as the compound, how does the Potency [18] read?
A: The Potency was “inactive”.

Q: With `CNc1ncncc1-c1ccc(C(=O)N(C)C)cc1` as the compound, how does the Potency [18] read?
A: Its Potency is 5.01 µM (active).

Q: What about the Potency [19] of the same compound?
A: The Potency was “inactive”.

Q: What about the outcome [20] of the same compound?
A: Its outcome is “inactive”.

Q: With `CN(C)c1ccc(-c2nc(N3CCNCC3)c3ccccc3n2)cc1` as the compound, how does the Potency [19] read?
A: The Potency was “inactive”.

Q: What about the outcome [20] of the same compound?
A: The outcome was “inactive”.

Q: Which Potency [18] does the source give for `O=C(O)c1cc(N=Nc2ccc([N+](=O)[O-])cc2)ccc1O` here?
A: The Potency was “inactive”.

Q: With `O=S(=O)(c1ccc(NC(=S)NN=C(C2CC2)C2CC2)cc1)N1CCOCC1` as the compound, how does the outcome [17] read?
A: The outcome was “inactive”.

Q: Which results are given for `C[C@]12CC[C@H]3c4ccc(O)cc4CC[C@@H]3[C@H]1CC[C@@H]2OC(=O)CCC1CCCC1`?
A: outcome [16]: inactive; outcome [1]: inactive; outcome [14]: inactive; Potency [5]: inactive; Potency [9]: 14.1 µM (active); Potency [10]: 12 µM (active); Potency [12]: 12.6 µM (active)

Q: For `CN(C)c1ccc(-c2cc(NCc3ccccc3)ncn2)cc1`, which Potency [19] is on record?
A: The Potency was “inactive”.

Q: What about the outcome [20] of the same compound?
A: The outcome was “inactive”.

Q: With `CC1CCCN(S(=O)(=O)c2ccc(C(=O)Nc3nnc(-c4ccncc4)o3)cc2)C1` (configuration not stated) as the compound, how does the outcome [17] read?
A: The outcome was “inactive”.

Q: What does the source list for `CN(C)[C@H]1C(=O)C(C(=O)NCN2CCCC2)=C(O)[C@]2(O)C(=O)C3=C(O)c4c(O)cccc4[C@](C)(O)[C@H]3C[C@H]12`?
A: Potency [2]: inactive; outcome [14]: inactive; Potency [3]: inactive; Potency [4]: inactive; Potency [5]: inactive; Potency [6]: inactive; Potency [7]: inactive; Potency [8]: inactive; Potency [15]: inactive; Potency [9]: inactive; Potency [11]: inactive; Potency [12]: inactive; Potency [13]: inactive

Q: For `COc1ccccc1-c1nc(NCc2ccccc2)c2ccccc2n1`, which Potency [18] is on record?
A: The Potency was 3.98 µM (active).

Q: And the Potency [19]?
A: Its Potency is “inactive”.

Q: What about the outcome [20] of the same compound?
A: Its outcome is “inactive”.

Q: Which outcome [17] does the source give for `CN1CCN(CCCCOc2ccccc2-c2ccccc2)CC1` here?
A: The outcome was “inactive”.

Q: Which outcome [20] does the source give for `CN(C)Cc1ccccc1-c1ccc2ncnc(NC3CCNCC3)c2c1` here?
A: The outcome was “inactive”.
